In the library only some 19% were active in any assay of this set; here they are far more common.
HT1080-NT tox: qHTS for induction of synthetic lethality in tumor cells producing 2HG: qHTS for the HT-1080-NT fibrosarcoma cell line; HT-1080-NT fibrosarcoma viability, CellTiter-Glo ATP luminescence, 48 h; actives 1.6% (n = 360,000); Potency, µM (highest dose often 46.1 µM), for the others: at the top dose activity, negative = less viability, actives largely listed as cytotoxic;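 also: NT is the 2HG producing partner of a matched IDH1 knockdown line; 0% = DMSO-treated cells and -100% = media-only wells without cells; nearly all actives have a fitted effect of over 55% in size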
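Luminescent CellTiter-Glo readout after 48 hours of compound exposure at 37 degrees C defined viability of HT-1080-NT cells. Activity was normalized to DMSO wells and cell-free media wells; concentration-response curves were fitted and assigned curve classes.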
HT1080 IDH1KD tx: qHTS for induction of synthetic lethality in tumor cells producing 2HG: qHTS for the HT-1080-IDH1KD cell line. Potency, µM (titrated, usually from 46.1 µM), without a hit: top-dose activity, negative = toxicity, usual class: cytotoxic. actives 2% (n = 360,000). AID 686971, 2013. HT-1080 IDH1 knockdown viability, ATP luminescence, 48 h;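 also: 0% = DMSO wells and -100% = cell-free medium wells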
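In this qHTS, HT-1080 cells depleted of IDH1 are exposed for 48 h at 37 °C to compound titrations. Toxicity is scored from CellTiter-Glo luminescence, with DMSO as full viability and medium alone as none.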
KB-3-1 cytotox: qHTS assay for MDR1-selective chemotherapeutics: Primary screen using the parental adenocarcinoma cell KB-3-1; KB-3-1 viability, CellTiter-Glo ATP luminescence, 72 h; Potency, µM (highest dose often 46.1 µM), hits mostly cytotoxic; actives 1.4% (n = 400,000); AID 1347075, 2019; also: nearly all actives have a fitted effect of over 60% in size
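Screening of KB-3-1 cells (DMEM, 10% FBS, phenol-red free) ran from lowest to highest compound concentration; after 72 h at 37 °C viability was read luminescently and curves fitted.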
TDP1 cell CPT: qHTS for Inhibitors of human tyrosyl-DNA phosphodiesterase 1 (TDP1): qHTS in cells in presence of CPT. actives 12% (n = 420,000). Potency, µM (series often up to 46.2 µM), for the others: at the top dose activity change, negative = growth inhibition, usual class: inhibitors. chicken DT40 Tdp1-/-;hTDP1 cells + 20 nM CPT, ATP luminescence, 48 h; also: nearly all actives have a fitted effect of over 55% in size
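Cell growth measured by CellTiter-Glo luminescence after a minimum 48 h, 37 C compound exposure with 20 nM CPT in Tdp1-knockout DT40 cells stably expressing hTDP1, seeded 400/well; qHTS titration format.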
KB-V1 cytotox: qHTS assay for MDR1-selective chemotherapeutics: Primary screen using the drug-selected MDR subline cells KB-V1; AID 1347076, 2019; Potency, µM (doses to about 46.1 µM), most hits filed as cytotoxic; KB-V1 MDR cells viability, CellTiter-Glo, 72 h; actives 3.4% (n = 400,000); also: nearly all actives have a fitted effect of over 60% in size
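KB-V1 cells (P-gp-expressing MDR subline of KB-3-1) in phenol-red-free DMEM with 10% FBS were exposed to library compounds over a concentration series for 72 h at 37 degrees C. Viability read by CellTiter-Glo luminescence; concentration-effect curves fitted after normalization.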
DT40 TDP1 no CPT: qHTS for Inhibitors of human tyrosyl-DNA phosphodiesterase 1 (TDP1): qHTS in cells in absence of CPT | DT40 Tdp1-/- hTDP1 cells, no CPT, ATP luminescence, 48 h | Potency, µM (series often up to 46.2 µM), for the others: at the highest dose activity change, negative = growth inhibition, usual class: inhibitors | actives 15% (n = 420,000); also: nearly all actives have a fitted effect of over 55% in size
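Seeded 400 DT40-hTDP1 cells/well (vehicle DMSO, no 20 nM CPT); pinned compounds; ≥48 hr at 37 °C; CellTiter-Glo luminescence as viability measure.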
An asterisk follows results filed as active; i = inactive; ? = inconclusive; · = no result given; ! = not active in a repeat; [ ] = remark or other dose. Calls follow the shape of the dose curve; as a rule, active = well fitted curve in the direction sought with a large enough effect; inconclusive = small, poorly fitted or top-dose-only effect, or another doubt; inactive = no such curve, though single readings can be large; an effect the other way counts as inactive or inconclusive. Unless noted, % is scaled to controls: 0 for no effect and ±100 for the full control effect; potency is read from the fitted curve at half-maximal effect.

SMILES	HT1080-NT tox	HT1080 IDH1KD tx	KB-3-1 cytotox	TDP1 cell CPT	KB-V1 cytotox	DT40 TDP1 no CPT
Cc1c(C(=O)NCc2cccc(C(F)(F)F)c2)sc(=O)n1Cc1ccc(C(=O)N(C)C)cc1	-1%	0%	?	?	?	15µM*
CC1CN(c2ccc([N+](=O)[O-])cc2Cl)CCN1 (stereo not given)	-13%	-20%	i	-26%	i	?
CCOC(=O)c1c(/N=C/C2C(=O)NC(=O)NC2=O)sc2c1CCC2	-7%	-11%	i	11%	i	6%
Cc1cc(-c2nc3ccccc3s2)ccc1NC(=O)c1cc(Cl)ccc1Cl	·	·	i	?	i	?
CCCCn1c(N)c(C(=O)OCC2CCCO2)c2nc3ccccc3nc21 (stereo not given)	?	-17%	i	18µM*	i	18µM*
CC(C)Oc1ccc(CNC(=O)Oc2ccccc2)cc1	-3%	?	?	2%	i	-12%
CCN(CC)C(=O)c1ccc(NC(=O)c2cccc(S(=O)(=O)N3CCN(C)CC3)c2)cc1	-9%	-4%	·	-20%	·	-23%
Cc1ccsc1-c1nc(CSCC(=O)N2CCC3(CC2)OCCO3)c(C)o1	0%	-11%	i	23µM*	?	16µM*
On1ccccc1=S	0.041µM*	0.33µM*	i	0.13µM*	?	0.0092µM*
CC(=O)NCC(N)C(=O)c1ccc(Cl)c(Cl)c1 (stereo not given)	?	-13%	·	?	·	?
CN(C)CCNC(=O)c1cccn(Cc2cc(C(F)(F)F)cc(C(F)(F)F)c2)c1=O	-28%	-7%	i	-10%	i	-14%
COc1ccc(S(=O)(=O)N2Cc3cnnn3-c3ccccc3C2C#N)cc1 (stereo not given)	4%	11%	i	2%	i	8%
O=C1NC(=O)N(Cc2ccccc2)C(=O)C1Cc1ccccc1 (stereo not given)	1%	8%	i	-20%	i	8.2µM*
CCc1ccc(NC(=O)CCNC(=O)N2C[C@H]3C[C@@H](C2)c2cccc(=O)n2C3)cc1	1%	7%	i	-15%	?	-2%
O=[N+]([O-])c1nccn1CO[C@@H](CO)[C@H](O)CO	·	·	·	?	·	2%
CN(C)[C@@H]1C(=O)C(C(N)=O)=C(O)[C@@]2(O)C(=O)C3=C(O)c4c(O)ccc(Cl)c4[C@@](C)(O)[C@H]3C[C@@H]12	-8%	-8%	i	15µM*!	?	?
CCCCn1nnnc1C(CCSC)N1CCC(n2c(=O)[nH]c3ccccc32)CC1 (stereo not given)	-23%	?	i	12µM*	?	9.2µM*
CN1[C@@H](CC(=O)c2ccccc2)CCC[C@H]1C[C@H](O)c1ccccc1	-12%	-1%	i	24µM*!	?	21µM*!
C[C@@H]1C[C@@H](O)[C@@]2(O)[C@]13CC(=O)OC[C@]2(C)[C@@](C)(O)C(=O)C3	·	·	·	-22%[9.04 µM]	·	-20%[9.04 µM]
CCOC(=O)C1=C(N)Oc2cc(C)oc(=O)c2C12C(=O)N1c3c(cccc32)C(C)CC1(C)C (stereo not given)	4%	-4%	i	-11%	i	-1%
CCOC(=O)/C(C#N)=C1/C=C(C)NC(c2ccccc2O)=N1	?	?	i	15µM*	i	21µM*
CC1CC2CC(=O)C3CCCN4CCCC2[C@]34C1 (stereo not given in full)	·	·	·	6%	·	-2%
CC(C)[C@H]1C(=O)N2CCC[C@H]2[C@]2(O)O[C@](NC(=O)[C@@H]3C=C4c5cccc6[nH]cc(c56)C[C@H]4N(C)C3)(C(C)C)C(=O)N12	-4%	0%	i	?	i	5.8µM*
Cc1ccccc1NC(=O)N1Cc2ccccc2-n2nncc2C1	-4%	1%	i	-8%	i	-17%
ClC(Cl)(Cl)Cl	·	·	·	-2%	·	-6%
SMILES	HT1080-NT tox	HT1080 IDH1KD tx	KB-3-1 cytotox	TDP1 cell CPT	KB-V1 cytotox	DT40 TDP1 no CPT
ClC(Cl)=C(c1ccc(Cl)cc1)c1ccc(Cl)cc1	18%	14%	i	1%	i	-18%
CCC(=Nc1ccccc1N)c1c(O)[nH]c(=O)[nH]c1=O	-15%	-7%	i	0%	?	8%
CCN(CC)c1ccc(N=Cc2c(O)n(-c3ccccc3)c(=O)[nH]c2=O)cc1	-3%	-4%	i	?	?	?
CCCCn1c(O)c(C(CC)=NCc2cc(OC)cc(OC)c2)c(=O)[nH]c1=O	-4%	-25%	i	?	3.7µM*	23µM*
C#CC1(O)CCC2C3CCC4=CC(=O)CCC4=C3C=CC21C (stereo not given)	?	?	2.3µM*	8.2µM*	2.6µM*	15µM*
CCN(CC)CCNC(=O)c1nn(-c2ccc(C)cc2)c(=O)c2c1c1ccccc1n2C	1%	-18%	i	-14%	i	21µM*
c1ccc2c(c1)[IH]c1ccccc1-2	0.46µM*	0.46µM*	?	0.052µM*	?	0.052µM*
COc1ccc(-c2coc3c(C(=O)Nc4cc(OC)c(OC)c(OC)c4)cccc23)c(C)c1	?	?	?	4.1µM*	13µM*	3.7µM*
CC(C)C(=O)c1cn(Cc2ccccc2C#N)c2ccccc12	-24%	-24%	i	?	?	?
Cc1ccc(S(=O)(=O)NCC(=O)OCC(=O)N2N=C(c3ccc(Cl)cc3)CC2c2ccco2)cc1C (stereo not given)	4%	6%	i	?	i	23µM*
Cn1c(O)c(C=NC2CCCCCC2)c(=O)[nH]c1=S	-3%	1%	i	-17%	i	15%
Cc1cccnc1-n1c(-c2ccco2)nc2ccccc2c1=O	10%	11%	i	-28%	i	?
Cc1ccc2c(c1)C1CN(C)CCC1N2C(=O)Nc1cccc(Cl)c1 (stereo not given)	-21%[9.24 µM]	-15%	?	?	?	23µM*
Oc1ccc(-[n+]2c(-c3ccccc3)cc(-c3ccccc3)cc2-c2ccccc2)cc1	12µM*	21µM*	i	1.2µM*	i	0.65µM*

Screens (PubChem)
